Reference: PubChem BioAssay (NCATS)
Inconclusive results are not listed. Calls of active or inactive are those of the source. Calls follow the shape of the dose curve; as a rule, active = well fitted curve in the direction sought with a large enough effect; inconclusive = small, poorly fitted or top-dose-only effect, or another doubt; inactive = no such curve, though single readings can be large; an effect the other way counts as inactive or inconclusive.

Key:
[1] = Quantitative High-Throughput drug screen in 47 multiple myeloma cell lines against the NCATS MIPE library collection: KMS21BM_JCRB cell viability assay (AID 1918974); details: ATP luminescence, 48 h; viability: at 45.8 µM unless noted
Procedure, shortened: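 Approved and investigational drugs from MIPE 4.0 were added by pin tool to 500 cells per well. After 48 hours at 37C, ATP-based CellTiter-Glo luminescence indicated remaining viability.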

[2] = Quantitative High-Throughput drug screen in 47 multiple myeloma cell lines against the NCATS MIPE library collection: KMS26_JCRB cell viability assay (AID 1918975); also: nearly all actives have a fitted effect of over 45% in size;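 as to viability (% of DMSO): 100% = DMSO-treated wells and 0% = wells with media only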
Procedure, shortened: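 Viability readout: CellTiter-Glo luminescence following 5 min room-temperature incubation with reagent. Prior exposure: 48 h, 37C, humidified 5% CO2, 500 cells per well.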

[3] = Quantitative High-Throughput drug screen in 47 multiple myeloma cell lines against the NCATS MIPE library collection: MMM1_PLB cell viability assay (AID 1918976); also: nearly all actives have a fitted effect of over 35% in size
Procedure, shortened: (§1)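 Cells were exposed to library compounds for 48 hours, after which ATP was measured by CellTiter-Glo. Signal was taken as median relative luminescence units.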

[4] = Quantitative High-Throughput drug screen in 47 multiple myeloma cell lines against the NCATS MIPE library collection: MOLP8_DSMZ cell viability assay (AID 1918977); also: nearly all actives have a fitted effect of over 45% in size
Procedure, shortened: as §1

[5] = Quantitative High-Throughput drug screen in 47 multiple myeloma cell lines against the NCATS MIPE library collection: OCIMY1_PLB cell viability assay (AID 1918979); also: nearly all actives have a fitted effect of over 35% in size;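 as to viability: series mostly up to about 46 µM; 100% = DMSO-only wells and 0% = cell-free media-only wells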
Procedure, shortened: as §1

[6] = Quantitative High-Throughput drug screen in 47 multiple myeloma cell lines against the NCATS MIPE library collection: MM1S_ATCC cell viability assay (AID 1918980); also: nearly all actives have a fitted effect of over 45% in size
Procedure, shortened: as §1

[7] = Quantitative High-Throughput drug screen in 47 multiple myeloma cell lines against the NCATS MIPE library collection: MM1R_ATCC cell viability assay (AID 1918981); also: nearly all actives have a fitted effect of over 35% in size
Procedure, shortened: as §1

[8] = Quantitative High-Throughput drug screen in 47 multiple myeloma cell lines against the NCATS MIPE library collection: LP1_DSMZ cell viability assay (AID 1918982); also: nearly all actives have a fitted effect of over 35% in size
Procedure, shortened: as §1

[9] = Quantitative High-Throughput drug screen in 47 multiple myeloma cell lines against the NCATS MIPE library collection: KMS28PE_JCRB cell viability assay (AID 1918983); also: nearly all actives have a fitted effect of over 35% in size
Procedure, shortened: as §1

[10] = Quantitative High-Throughput drug screen in 47 multiple myeloma cell lines against the NCATS MIPE library collection: L363_DSMZ cell viability assay (AID 1918984); also: nearly all actives have a fitted effect of over 40% in size
Procedure, shortened: as §1

[11] = Quantitative High-Throughput drug screen in 47 multiple myeloma cell lines against the NCATS MIPE library collection: KMS34_JCRB cell viability assay (AID 1918985); also: nearly all actives have a fitted effect of over 40% in size
Procedure, shortened: as §1

[12] = Quantitative High-Throughput drug screen in 47 multiple myeloma cell lines against the NCATS MIPE library collection: OCIMY7_PLB cell viability assay (AID 1918987); details: OCI-MY7 myeloma viability, CellTiter-Glo ATP, 48 h; viability (% of DMSO): at 45.8 µM; also: nearly all actives have a fitted effect of over 65% in size
Procedure, shortened: as §1

[13] = Quantitative High-Throughput drug screen in 47 multiple myeloma cell lines against the NCATS MIPE library collection: OCIMY5_PLB cell viability assay (AID 1918988); also: nearly all actives have a fitted effect of over 65% in size
Procedure, shortened: as §1

[14] = Quantitative High-Throughput drug screen in 47 multiple myeloma cell lines against the NCATS MIPE library collection: OPM1_PLB cell viability assay (AID 1918989); also: nearly all actives have a fitted effect of over 40% in size
Procedure, shortened: as §1

[15] = Quantitative High-Throughput drug screen in 47 multiple myeloma cell lines against the NCATS MIPE library collection: SKMM1_PLB cell viability assay (AID 1919863); details: SKMM1 myeloma viability, CellTiter-Glo ATP, 48 h; viability: stronger effect = lower value; also: nearly all actives have a fitted effect of over 35% in size; as to viability: series mostly up to about 46 µM
Procedure, shortened: as §1

[16] = Quantitative High-Throughput drug screen in 47 multiple myeloma cell lines against the NCATS MIPE library collection: U266_ATCC cell viability assay (AID 1919864); also: nearly all actives have a fitted effect of over 35% in size
Procedure, shortened: as §1

[17] = Quantitative High-Throughput drug screen in 47 multiple myeloma cell lines against the NCATS MIPE library collection: XG6_PLB cell viability assay (AID 1919865); also: nearly all actives have a fitted effect of over 40% in size
Procedure, shortened: as §1

[18] = Quantitative High-Throughput drug screen in 47 multiple myeloma cell lines against the NCATS MIPE library collection: XG1_PLB cell viability assay (AID 1919866); also: nearly all actives have a fitted effect of over 35% in size
Procedure, shortened: as §1

[19] = Quantitative High-Throughput drug screen in 47 multiple myeloma cell lines against the NCATS MIPE library collection: VP6_DJ cell viability assay (AID 1919867); also: nearly all actives have a fitted effect of over 40% in size
Procedure, shortened: as §1

[20] = Quantitative High-Throughput drug screen in 47 multiple myeloma cell lines against the NCATS MIPE library collection: NCIH929_DSMZ cell viability assay (AID 1918978); also: nearly all actives have a fitted effect of over 35% in size
Procedure, shortened: as §1
Potency is read from the fitted curve at half-maximal effect.

NS(=O)(=O)c1cccc2c1C(=O)c1cccc(O)c1C2=O
active: Potency [1] 0.148 µM | Potency [2] 0.662 µM | Potency [3] 0.264 µM | Potency [4] 0.296 µM | Potency [5] 1.18 µM | Potency [6] 10.5 µM | Potency [7] 0.526 µM | Potency [8] 0.743 µM | Potency [9] 1.18 µM | Potency [10] 0.166 µM | Potency [11] 0.418 µM | Potency [12] 0.118 µM | Potency [13] 0.526 µM | Potency [14] 0.235 µM | Potency [15] 0.372 µM | Potency [16] 6.62 µM | Potency [17] 0.372 µM | Potency [18] 0.264 µM

Clc1ccc(CCC(Cn2ccnc2)Sc2c(Cl)cccc2Cl)cc1 (stereo not drawn)
inactive: Potency [16]
active: Potency [1] 23.5 µM | Potency [3] 26.4 µM | Potency [17] 23.5 µM | Potency [19] 26.4 µM

CS(=O)c1ccc(-c2nc(-c3ccc(F)cc3)c(-c3ccncc3)[nH]2)cc1 (stereo not drawn)
active: viability [1] 1.55% [at 92.2 µM] | Potency [20] 5.4 µM | Potency [6] 38.2 µM | Potency [10] 24.1 µM | Potency [12] 9.59 µM | Potency [13] 19.1 µM | Potency [14] 48.1 µM | Potency [17] 42.9 µM | Potency [18] 38.2 µM | Potency [19] 7.62 µM
inactive: Potency [5]

CC=C(C)C(=O)O[C@H]1C(C)=C[C@]23C(=O)[C@@H](C=C(CO)[C@@H](O)[C@]12O)[C@H]1[C@@H](C[C@H]3C)C1(C)C
active: Potency [1] 8.33 µM | Potency [3] 18.7 µM | Potency [7] 18.7 µM | Potency [9] 0.0372 µM | Potency [10] 4.69 µM | Potency [11] 20.9 µM | Potency [12] 14.8 µM | Potency [14] 4.18 µM | Potency [15] 0.0059 µM | Potency [17] 3.72 µM | Potency [19] 26.4 µM

COc1ccc(Cc2nccc3cc(OC)c(OC)cc23)cc1OC
active: Potency [3] 23.5 µM | Potency [5] 18.7 µM | Potency [6] 23.5 µM | Potency [7] 23.5 µM | Potency [11] 3.72 µM | Potency [12] 18.7 µM | Potency [13] 16.6 µM | Potency [14] 11.8 µM | Potency [17] 13.2 µM | Potency [18] 14.8 µM
inactive: Potency [1]

O=C(O)C(O)Cc1ccc(O)c(O)c1 (stereo not drawn)
active: Potency [1] 0.0083 µM | Potency [2] 20.9 µM | Potency [3] 5.26 µM | Potency [4] 20.9 µM | Potency [6] 16.6 µM | Potency [7] 20.9 µM | Potency [9] 23.5 µM | Potency [11] 18.7 µM | Potency [13] 23.5 µM | Potency [15] 11.8 µM | Potency [16] 26.4 µM
inactive: Potency [20] | Potency [10] | Potency [17]

COCCOc1nc(-c2ccc(Cl)c(Cl)c2)n(-c2ccc(NC(=O)CCl)cc2)n1
active: Potency [1] 16.6 µM | Potency [3] 16.6 µM | Potency [20] 13.2 µM | Potency [7] 14.8 µM | Potency [10] 8.33 µM | Potency [11] 18.7 µM | Potency [12] 16.6 µM | Potency [13] 20.9 µM | Potency [14] 20.9 µM | Potency [16] 26.4 µM | Potency [17] 14.8 µM | Potency [18] 16.6 µM | Potency [19] 20.9 µM

OC[C@H]1O[C@@H](n2cnc3c2NC=NC[C@@H]3O)C[C@H]1O
active: Potency [1] 0.0042 µM | Potency [3] 20.9 µM | Potency [20] 26.4 µM | Potency [12] 23.5 µM
inactive: Potency [2] | Potency [4] | Potency [5] | Potency [7] | Potency [8] | Potency [10] | Potency [14] | viability [15] 110%

O=C1NC(=O)C(=Cc2cccc(C(F)(F)F)c2)S1
active: Potency [1] 8.33 µM | Potency [3] 23.5 µM | Potency [13] 26.4 µM | Potency [15] 14.8 µM | Potency [17] 20.9 µM | Potency [18] 16.6 µM
inactive: Potency [4] | Potency [5] | Potency [7] | Potency [8] | Potency [11]

Clc1ccc(C(c2ccc(Cl)cc2)n2cc[n+](CC(OCc3ccc(Cl)cc3Cl)c3ccc(Cl)cc3Cl)c2)cc1 (stereo not drawn)
active: Potency [1] 8.33 µM | Potency [2] 16.6 µM | Potency [3] 18.7 µM | Potency [4] 18.7 µM | Potency [20] 9.35 µM | Potency [5] 18.7 µM | Potency [6] 16.6 µM | Potency [7] 18.7 µM | Potency [8] 18.7 µM | Potency [9] 20.9 µM | Potency [10] 6.62 µM | Potency [11] 16.6 µM | Potency [13] 14.8 µM | Potency [14] 11.8 µM | Potency [15] 20.9 µM | Potency [16] 16.6 µM | Potency [17] 6.62 µM | Potency [18] 8.33 µM | Potency [19] 8.33 µM

O=c1c(O)c(-c2ccc(O)cc2)oc2cc(O)cc(O)c12
active: Potency [1] 5.9 µM | Potency [20] 9.35 µM | Potency [6] 18.7 µM | Potency [12] 14.8 µM | Potency [13] 26.4 µM | Potency [17] 14.8 µM | Potency [18] 16.6 µM
inactive: Potency [5] | Potency [11]

NC(CO)(CO)CCc1ccc(Sc2cccc(OCc3ccccc3)c2)cc1Cl
active: Potency [1] 13.2 µM | Potency [2] 18.7 µM | Potency [3] 23.5 µM | Potency [20] 20.9 µM | Potency [5] 26.4 µM | Potency [6] 3.32 µM | Potency [7] 10.5 µM | Potency [8] 20.9 µM | Potency [10] 10.5 µM | Potency [13] 20.9 µM | Potency [14] 6.62 µM | Potency [15] 26.4 µM | Potency [17] 20.9 µM | Potency [18] 16.6 µM
